Reference: PubChem BioAssay AID743255 (National Center for Advancing Translational Sciences (NCATS), 2014)
The whole screen tested about 390,000 compounds, of which about 910 (0.23%) were called active. Another 5% or so got no clear call; they are omitted. Calls come from the whole dose curve; as a rule, active = well fitted inhibition curve with a large enough effect; inconclusive = small, poorly fitted or top-dose-only effect; inactive = no such curve, though single readings can be large or run the other way. What follows is part of a selection rich in actives, with near analogues and random picks from the rest.

biological target: Ubiquitin carboxyl-terminal hydrolase 1 (Homo sapiens) (UniProt O94782); experiment: Inhibitors of USP1/UAF1: Primary Screen; conditions: recombinant USP1/UAF1, Ub-Rhodamine cleavage fluorescence; series mostly up to 57.1 µM; note: nearly all actives have a fitted effect of over 60% in size
Sequence (O94782 whole entry, looked up): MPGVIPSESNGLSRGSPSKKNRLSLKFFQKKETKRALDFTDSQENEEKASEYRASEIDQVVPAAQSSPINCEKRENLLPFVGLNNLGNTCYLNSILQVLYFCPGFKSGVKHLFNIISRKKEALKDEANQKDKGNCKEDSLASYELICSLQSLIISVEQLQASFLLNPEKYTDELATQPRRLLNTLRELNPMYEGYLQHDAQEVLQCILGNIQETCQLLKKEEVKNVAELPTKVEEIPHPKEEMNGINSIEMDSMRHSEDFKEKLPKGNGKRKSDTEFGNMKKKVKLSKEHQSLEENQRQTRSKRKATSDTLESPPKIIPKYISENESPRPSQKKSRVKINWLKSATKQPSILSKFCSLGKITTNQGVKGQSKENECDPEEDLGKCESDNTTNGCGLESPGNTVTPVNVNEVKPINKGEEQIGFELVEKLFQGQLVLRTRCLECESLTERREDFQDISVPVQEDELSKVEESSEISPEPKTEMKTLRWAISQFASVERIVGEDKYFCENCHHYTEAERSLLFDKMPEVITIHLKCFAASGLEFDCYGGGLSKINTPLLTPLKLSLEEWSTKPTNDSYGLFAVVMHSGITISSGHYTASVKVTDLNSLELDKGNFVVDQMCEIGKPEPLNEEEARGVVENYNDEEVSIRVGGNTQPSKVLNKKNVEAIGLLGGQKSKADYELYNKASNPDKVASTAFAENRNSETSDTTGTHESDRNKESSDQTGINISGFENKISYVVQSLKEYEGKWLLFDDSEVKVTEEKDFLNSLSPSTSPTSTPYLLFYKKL
Description: Deubiquitinating enzymes (DUBs) are a class of enzymes that can cleave isopeptide bond formed between the C-terminal carboxylate of ubiquitin and a lysine side-chain amino group on the target protein. Among them, ubiquitin specific proteases (USPs) constitute the largest DUB family. Human USPs are emerging as promising targets for pharmacological intervention because of their connection to a number of human diseases, including prostate, colon and breast cancer (1, 2), pediatric acute lymphoblastic leukemia (3), and familial cylindromatosis (4). The advantage of inhibiting USPs lies in the potential specificity of therapeutic intervention that can lead to better efficacy and reduce nonspecific side effects. In a collaboration between the University of Delaware and the NIH Chemical Genomics Center, a high-throughput screen assay was developed to screen for USP1/UAF1 inhibitors. This miniaturized assay has a fluorescent read-out and is used to screen the NIH Molecular Libraries Small Molecule Repository (MLSMR) in order to identify a small molecule that inhibits USP1. NIH Chemical Genomics Center [NCGC] NIH Molecular Libraries Probe Centers Network [MLPCN] MLPCN Grant: DA030552 Assay Submitter (PI): Zhihao Zhuang, University of Delaware 1. Priolo, C., et al. (2006) The isopeptidase USP2a protects human prostate cancer from apoptosis. Cancer Res 66, 8625-8632 2. Popov, N., et al. (2007) The ubiquitin-specific protease USP28 is required for MYC stability. Nat Cell Biol 9, 765-774 3. De Pitta, C., et al. (2005) A leukemia-enriched cDNA microarray platform identifies new transcripts with relevance to the biology of pediatric acute lymphoblastic leukemia. Haematologica 90, 890-898 4. Kovalenko, A., et al. (2003) The tumour suppressor CYLD negatively regulates NF-kappaB signalling by deubiquitination. Nature 424, 801-805
3 microliters of reagents (buffer in columns 3 and 4 as negative control and 1nM USP1/UAF1 complex in columns 1, 2, and 5-48) are dispensed into Greiner black solid bottom 1536-well assay plates. Compounds are then transferred via Kalypsys pin tool equipped with 1536-pin array (10nl slotted pins, V&P Scientific, San Diego, CA). Following an incubation step of 15 min at room temperature, 1ul of Ub-Rho substrate (150nM final concentration) is added to initiate the reaction. The plates are immediately centrifuged at 1000 rpm for 15 seconds, and subsequently transferred to a ViewLux high-throughput CCD imager (PerkinElmer) wherein kinetic measurements of fluorescence are acquired using 480 nm excitation/540 nm emission filter set (6 reads every 60 seconds, see Table 1). All reagents are diluted in an assay buffer consisting of 50mM HEPES (pH 7.8), 0.5mM EDTA, 0.1 mg/ml BSA, 1mM TCEP, and 0.01% Tween-20.
Potency is the fitted concentration of half-maximal effect.

Potency, active:
O=[N+]([O-])c1ccc(C=Nc2ccc(Cl)cc2Cl)s1 28.2 µM
CCN(CCCNC(=O)c1cc2c(=O)n(CC)c3ccccc3c2s1)Cc1ccccc1 28.2 µM
CN1/C(=C\C=C2\N=C(c3ccc(F)cc3)OC2=O)C(C)(C)c2ccccc21 28.2 µM
Oc1c(C=Nc2cccc3nsnc23)ccc2ccccc12 25.1 µM
CCOC(=O)c1c(C)[nH]c2c1-c1ccccc1C(=O)C2=O 1.26 µM
CC1=CC2=NC(=O)/C(=C/c3coc4ccccc4c3=O)C(=N)N2O1 28.2 µM
O=C(/C=C/c1ccc(N2CCOCC2)cc1)c1ccccc1 25.1 µM
Cc1cc(C)c(/C=C2\C(=O)Nc3ccccc32)[nH]1 25.1 µM
CCOC(=O)CC1C(=O)NCCN1c1nc2c(C)cccn2c(=O)c1/C=C1\SC(=S)N(C(C)CC)C1=O (stereo not drawn) 8.91 µM
Brc1ccc(C2=CC(c3ccco3)n3ncnc3N2)cc1 (stereo not drawn) 31.6 µM
Cc1ccc(-c2nn(-c3ccccc3)cc2/C=C2\SC(=S)N(CCCCCC(=O)O)C2=O)o1 7.08 µM

Potency, inactive:
O=C(CSc1ncc(-c2ccccc2)[nH]1)Nc1ccc(F)cc1F
O=C(CCC(=O)N1CC2CCCN2c2ccccc21)NCc1ccccc1Cl (stereo not drawn)
CCC(=O)Nc1ccc(C)cc1-c1nc2ccccc2n(Cc2ccccc2)c1=O
COc1ccc(OC)c(-c2noc(N3CCN(c4cc(Cl)ccc4C)CC3)n2)c1
COc1c(Cl)cc(C(=O)N(Cc2ccccc2F)C2CCS(=O)(=O)C2)cc1Cl (stereo not drawn)
Cc1ccc(-c2nc3ccccn3c2Nc2c(C)cccc2C)o1
O=S(=O)(c1ccccc1)c1nc(-c2ccc(Cl)cc2Cl)oc1N1CCCCC1
CCC(=O)N1CCc2cc(Br)cc(S(=O)(=O)Nc3ccc(C)cc3C)c21
COc1ccc(NC(=O)CCCN2C(=O)CCn3nc(-c4cn(C)c5ccccc45)cc32)cc1OC
CCN(C(=O)Cn1cnc2sc(C)c(S(=O)(=O)N3CCN(c4ncccn4)CC3)c2c1=O)c1ccccc1F
O=C(O)c1ccc(Cn2c(SCc3ccc(F)cc3)nc3ccncc32)cc1
COc1ccc(-n2c(SC)nc3sc4c(c3c2=O)CCN(C(C)=O)C4)cc1
CCc1ccc(NC(=O)c2cc(S(=O)(=O)N3CCCC(C)C3)cn2C)cc1 (stereo not drawn)
CCOC(=O)c1c(S(=O)(=O)N2CCCC(C(=O)NCc3ccc(F)cc3)C2)c(C)n(CC)c1C (stereo not drawn)
O=c1[nH]c2cc(Br)ccc2n2cccc12
CCN(CC)c1ccc(C2C(C(N)=O)=C(C)Nc3nc(SCc4ccccc4)nn32)cc1 (stereo not drawn)
Fc1ccc(CN2CCc3nc(Nc4ccccc4)ncc3C2)cc1F
CCC(=O)N1c2ccccc2CC1C(=O)N1CCN(c2ccccc2)CC1 (stereo not drawn)
Cc1ccc(O)c(NC(=O)c2cc(-c3ccc(F)cc3)no2)c1
O=C(CCOc1ccccc1)N(Cc1cccnc1)c1nc2ccc(Cl)cc2s1
CCOC(=O)C1CCCN(S(=O)(=O)c2cc(-c3cc(C)no3)ccc2OC)C1 (stereo not drawn)
O=C(OCc1cc(=O)n2nc(C3CC3)sc2n1)c1ccccc1Cl
CCOC(=O)c1c(C)n(S(=O)(=O)c2ccc(C)cc2C)c2ccc(NS(=O)(=O)c3ccc(C)cc3C)cc12
CCCCNC(=O)c1cc(-c2ccc(Cl)c(Cl)c2)on1
Cc1cc(C)c2sc(NC(=O)c3ccc(S(=O)(=O)N4CCCC4)cc3)nc2c1
O=C(NCC(c1ccco1)S(=O)(=O)c1cccs1)c1ccc(F)cc1 (stereo not drawn)
O=C(CSc1nc(=O)n(Cc2cccnc2)c2c1CCC2)Nc1ccc(F)cc1F
Cc1ccc(OCC(=O)Nc2ccc(Cl)c(-c3nc4ccccc4[nH]3)c2)cc1C
CCCCOc1ccc(C(=O)N2CC(=O)Nc3ccc(Br)cc3C2c2ccc(F)cc2)cc1 (stereo not drawn)
CCCSc1ncc(Cl)c(C(=O)Nc2c(C(=O)Nc3ccccc3)oc3ccccc23)n1
COc1cc(OC)c(NC(=O)c2c3c(nn2C)-c2ccccc2SC3)cc1Cl
COCCNC(=O)c1ccc2c(c1)N(Cc1cccc(Cl)c1)C(=O)c1ccccc1S2(=O)=O
COc1ccc(N2CCN(C(=O)CSCc3nc(-c4ccccc4Cl)oc3C)CC2)cc1
CCN(c1ncnc2c1cnn2-c1ccc(C)cc1)C1CCCCC1
Cc1ccc(S(=O)(=O)Nc2nc(N)n(-c3ccccc3)n2)cc1
COc1ccc(Cc2nc3ccc(C(=O)NCc4ccccc4Cl)cc3o2)cc1
COc1cc(OC)c(NC(=O)c2cnc(N3CCCC3)nc2C)cc1Cl
Cc1ccc2c(=O)c(C(=O)c3ccc(F)cc3)cn(CC(=O)NC3CCCCC3)c2n1
COc1cccc(CNC(=O)C2CCN(S(=O)(=O)c3ccc4c(ccn4C)c3)CC2)c1
O=C(CSc1oc(-c2ccc(F)cc2)nc1S(=O)(=O)c1ccc(Br)cc1)NC1CCCCC1
COCCN(CCOC)S(=O)(=O)c1ccc(C(=O)Nc2nc3c(s2)CCc2ccccc2-3)cc1
Cc1nc(SCCOc2ccc(Cl)cc2)[nH]c(=O)c1Cc1ccccc1
CCCN1CCN(CCCNC(=O)c2cnn(-c3ccc(C)cc3)c2-n2cccc2)CC1
CCC(=O)N1c2ccccc2CC1C(=O)N1CCN(c2ccccc2F)CC1 (stereo not drawn)
Cc1ccc2cccc(NC(=O)c3ccc(OC(C)C)cc3)c2n1
COc1cccc(NC(=O)Cn2c(=O)cc(C)c3c(C)nn(-c4cccc(F)c4)c32)c1
CC(=O)Nc1cccc(NC(=O)CSc2cn(CC(=O)N3CCCC3)c3ccccc23)c1
CCc1ccc(CNC(=O)C2CCN(c3nn4cc(-c5ccc(F)cc5)nc4s3)CC2)cc1
COc1ccc(C)cc1N(CC(=O)N1CCC(C)CC1)S(=O)(=O)c1ccc(C)cc1
CCCN(CCC)C(=O)Cn1c(=O)n(-c2ccc(Cl)cc2)c(=O)c2c3c(sc21)CCCCC3
COc1cccc(C(=O)NCc2ccc3c(c2)CCN3C(=O)c2ccncc2)c1
Cn1c(COc2ccccc2C(C)(C)C)nc2ccccc21
